High-throughput results: PubChem BioAssay, several laboratories
14-3-3 Bad inh: disrupts binding of bovine 14-3-3 zeta to phospho-Bad peptide | TR-FRET 14-3-3zeta/Dy647-pBad peptide displacement, 1 h | inhibition, % at 21.7 µM | hit rate 0.71% among 220,000 | AID 781;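 active means inhibition above about 70%, limit read from the data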
Target sequence (P63103 whole entry, looked up): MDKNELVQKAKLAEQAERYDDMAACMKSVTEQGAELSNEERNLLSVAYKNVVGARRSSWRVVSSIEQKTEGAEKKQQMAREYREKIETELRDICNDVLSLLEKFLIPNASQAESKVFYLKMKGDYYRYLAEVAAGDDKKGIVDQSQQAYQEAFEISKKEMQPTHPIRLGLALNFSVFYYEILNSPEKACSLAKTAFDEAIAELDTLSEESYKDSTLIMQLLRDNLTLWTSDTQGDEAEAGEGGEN
Mcl1-Bid inh: Mcl-1/Bid interaction inhibition. TR-FRET Mcl-1/Bid-Dy647 peptide binding, 1536-well. hit rate 0.97% among 220,000. inhibition, % at 21.7 µM. AID 1021. Q07820;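 active means compounds that cut the binding signal by more than half at the single screening dose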;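 further: His-tagged Mcl-1 with europium anti-His antibody binding Bid BH3 peptide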
Target sequence (Q07820 whole entry, looked up): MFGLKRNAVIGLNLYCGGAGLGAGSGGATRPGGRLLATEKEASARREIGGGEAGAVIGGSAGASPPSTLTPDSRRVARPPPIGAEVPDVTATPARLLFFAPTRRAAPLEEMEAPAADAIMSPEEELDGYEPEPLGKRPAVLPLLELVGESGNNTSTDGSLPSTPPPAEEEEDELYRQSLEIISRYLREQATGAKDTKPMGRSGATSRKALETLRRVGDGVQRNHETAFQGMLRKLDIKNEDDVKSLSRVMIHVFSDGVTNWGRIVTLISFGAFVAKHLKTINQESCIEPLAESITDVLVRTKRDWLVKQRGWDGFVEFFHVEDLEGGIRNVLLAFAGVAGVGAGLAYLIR
eIF4E-4G inh: inhibitors of eIF4E and eIF4G interaction in translation initiation; P63073+Q04637; TR-FRET eIF4E-eIF4GI(517-606) binding, 2 h; inhibition, % at 21.7 µM; hit rate 0.37% among 220,000; AID 782;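 active means inhibition above about 30%, limit read from the data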
Mcl1-Noxa inh: disrupts binding of human Mcl-1 to Noxa peptide | TR-FRET Mcl-1/Noxa peptide binding, 2 h | hit rate 1.5% among 220,000 | inhibition, % at 21.7 µM | AID 1022 | Q07820;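 active means compounds that cut the protein-peptide binding signal by more than 50% relative to plate controls in a single-dose test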;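 further: His-tagged Mcl-1 with rhodamine Noxa BH3 peptide and terbium anti-His antibody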
Pf gametocyte: kills late stage P. falciparum gametocytes | P. falciparum stage V gametocytes, ATP luminescence, 24 h | AID 743093 | inhibition, % at 10.9 µM | hit rate 0.065% among 150,000;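 active means inhibition above the mean plus 3 SD of compounds within the control limits, set per campaign, cut at about 38% in these data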
Bim-Mcl-1: disrupts Bim peptide binding to human Mcl-1; inhibition, % at 10 µM; Bead-based flow cytometry, Bim peptide-Mcl-1 binding; hit rate 0.1% among 190,000; Q07820; in the data active means inhibition above about 40%
Each line names hits and unclear results; the compound was inactive in the other large screens; [ ] = remark or other dose. Hits are enriched below; roughly 2.7% of the tested compounds scored in any of these assays.

COc1ccc2nc(/C(C#N)=C\c3ccc(Oc4ccc([N+](=O)[O-])cn4)cc3)[nH]c2c1	Mcl1-Bid inh 58, Mcl1-Noxa inh 72
O=C(CCc1ccccc1)NNC(=O)c1ccccc1Br	none
CC(=O)Nc1c(-c2ccccc2)nc2ncccn12	eIF4E-4G inh 32.9 (no result: Pf gametocyte)
CCC(CC)c1nnc(NC(=O)C2CCCO2)s1 (configuration not stated)	none
O=C(CSc1nnc(-c2cccnc2)n1C1CCCCC1)NC1CCCC1	Mcl1-Noxa inh 56 (no result: Pf gametocyte)
Cc1cc(-c2csc(NCc3ccccc3)n2)c(C)n1C	14-3-3 Bad inh 97.9, Mcl1-Noxa inh 69.0 (no result: Pf gametocyte)
CCOc1ccc(NC(=O)N(CCN(C)C)C(C)c2cccnc2)cc1 (configuration not stated)	eIF4E-4G inh 88 (no result: Bim-Mcl-1)
O=C(O)c1ccc(-n2cccc2/C=C2/NC(=O)N(c3ccccc3)C2=O)cc1	Mcl1-Noxa inh 72 (no result: Bim-Mcl-1)
O=C(Nc1cccnc1)c1ccc(C(=O)Nc2cccnc2)cc1	none
O=C(O)CCn1cc(/C=C2\SC(=S)NC2=O)c(-c2ccccc2)n1	none
Fc1ccccc1-c1csc(=Nc2cccnc2)n1CCCn1ccnc1	none
Cc1ccc(C(=O)NC(=S)Nc2ccc(NC(=O)c3cccs3)cc2)cc1[N+](=O)[O-]	Mcl1-Bid inh 51.6
CCn1ccnc1CN1CCN(CCC(C)C)C(CCO)C1 (configuration not stated)	none
Oc1cccc(C=NCc2ccccc2)c1O	none
Cc1ccc2c(c1)C(CCN)C(=O)N2Cc1ccccc1 (configuration not stated)	none (no result: Pf gametocyte)
CCCS(=O)(=O)N1CCCC(C(=O)NCCc2ccc(Cl)cc2)C1 (configuration not stated)	Mcl1-Bid inh 55 (no result: Pf gametocyte)
O=c1c2ccccc2nc2n1CCC2	14-3-3 Bad inh 93.7, Mcl1-Bid inh 96.0, eIF4E-4G inh 93.8 (no result: Pf gametocyte)
O=C(CSc1ccsc1[N+](=O)[O-])N1CCN(c2ccc(Cl)cc2)CC1	Mcl1-Noxa inh 95
COc1cc(C(=O)Nc2nnc(C)s2)c([N+](=O)[O-])cc1OC	none (no result: Bim-Mcl-1)
O=C(CC1S/C(=N/N=C/c2c[nH]c3ccc(OCc4ccccc4)cc23)NC1=O)Nc1ccccc1 (configuration not stated)	Mcl1-Bid inh 58, Mcl1-Noxa inh 67
COc1ccc(/C=N/Nc2nc(-c3cccnc3)nc3ccccc23)cc1OC	none (no result: Bim-Mcl-1)
CC(=O)Nc1cccc(C(=O)/C=C/c2ccc(/C=C/C(=O)c3cccc(NC(C)=O)c3)cc2)c1	Mcl1-Bid inh 59
CC1CCN(C(=S)c2cn(Cc3ccccc3F)c3ccccc23)CC1	none (no result: Pf gametocyte)
O=C1c2ccccc2C(=O)N1CC(O)CNc1ccc(Br)cc1 (configuration not stated)	none
O=C(Cc1c(F)cccc1Cl)Nc1ccon1	Mcl1-Bid inh 83
CC(O)CN1CCN(C(=O)CN2C(=O)NC(c3ccccc3)(c3ccccc3)C2=O)CC1 (configuration not stated)	none (no result: 14-3-3 Bad inh, Mcl1-Bid inh, eIF4E-4G inh, Mcl1-Noxa inh, Bim-Mcl-1)
CC(NC(=O)C(C)N1C(=O)C2C3CC(C(Br)C3Br)C2C1=O)c1ccccc1 (configuration not stated)	none
Cc1ccccc1CN1CCN(Cc2ccccc2C(F)(F)F)CC1	14-3-3 Bad inh 74.7 (no result: Pf gametocyte)
CC(C)(C=O)C1=CC(=O)c2ccccc2C1=O	Mcl1-Noxa inh 85
COc1cccc(/C=C2\N=C(SC)SC2=O)c1OC	none (no result: Pf gametocyte)
COc1ccc(S(=O)(=O)Nc2cc3c(cc2C(C)=O)OCO3)cc1	none
Oc1[nH]c2ccccc2c1N=Nc1ncnc2c1oc1ccccc12	Mcl1-Noxa inh 65 (no result: Bim-Mcl-1)
N=C1/C(=C\c2ccc(-c3cc(Cl)cc(Cl)c3)o2)C(=O)N=C2SC=C(c3ccccc3)N12	none
Cc1cccc(NC(=S)c2nc3ccccc3s2)c1	Mcl1-Bid inh 103
O=C1CCCC/C1=C/Nc1cccc(C(F)(F)F)c1	14-3-3 Bad inh 93 (no result: Pf gametocyte)
O=C(Nc1sc2c(c1C(=O)O)CCCCC2)c1ccccc1	none
COc1ccc(C(c2nnnn2C2CCCC2)N2CCc3ccccc3C2)cc1OC (configuration not stated)	none
COc1cc(NC(=S)N2CCN(C(=O)C3CCCO3)CC2)c(OC)cc1Cl (configuration not stated)	none (no result: Pf gametocyte)
Cc1ccccc1NC(=O)CSc1ccsc1[N+](=O)[O-]	Mcl1-Noxa inh 71
CCNc1ccc(Br)cc(C(=O)/C=C/c2ccc(Cl)cc2Cl)c1=O	Mcl1-Noxa inh 96 (no result: Pf gametocyte)
COc1ccc2[nH]c(C)cc(=O)c2c1	none (no result: Pf gametocyte)
N#Cc1cc(-c2ccccc2)nc(Oc2ccccc2)n1	Mcl1-Bid inh 83.3
COc1ccc(C(=O)Nc2sc3c(c2C#N)CCN(C(C)=O)C3)cc1	none
O=C(O)c1ccc(-n2c(-c3cc(-c4ccco4)[nH]n3)n[nH]c2=S)cc1	none (no result: Pf gametocyte)
CC(C)c1ccc(/C=N/NC(=O)c2cc(-c3cccc([N+](=O)[O-])c3)n[nH]2)cc1	none (no result: Bim-Mcl-1)
COc1ccc(-c2ccnc3c(C(=O)O)cnn23)cc1	none (no result: Pf gametocyte)
O=C(N/N=C/c1ccc([N+](=O)[O-])o1)C1CC1	none
CC(=O)c1ccc(O)c(CSC2=NCCS2)c1	none
O=C(Nc1ccc(-c2nc3ccc(NC(=O)c4cccs4)cc3[nH]2)cc1)c1cccs1	14-3-3 Bad inh 82[fluorescence artefact?], Mcl1-Bid inh 84, Mcl1-Noxa inh 65 (no result: Pf gametocyte)
Cc1ccc(/C=C2/SC(=O)NC2=S)o1	Mcl1-Noxa inh 77 (no result: Pf gametocyte)
Clc1nssc1=Nc1ccc(Br)cc1	eIF4E-4G inh 51.0
Cc1ccccc1N/C(SCc1cccc(Br)c1)=C(/C#N)C(N)=O	14-3-3 Bad inh 71[fluorescence artefact?] (no result: Pf gametocyte)
CN(C)CCCOc1ccc(Cl)cc1Br	Mcl1-Bid inh 53.4
Cc1cc(C(=O)O)ccc1-n1c(C)cc(C=C2C(=O)c3ccccc3C2=O)c1C	none
CN(CCOc1ccc(NS(C)(=O)=O)cc1)CCc1ccc(NS(C)(=O)=O)cc1	Mcl1-Bid inh 84 (no result: Pf gametocyte)
CC(=O)C1=C(C)NC(SCC(N)=O)=C(C#N)C1c1cccnc1 (configuration not stated)	Mcl1-Bid inh 97 (no result: Pf gametocyte)
Cc1ccc(NCc2ccccc2O)cc1	none (no result: 14-3-3 Bad inh, eIF4E-4G inh, Pf gametocyte)
CCOc1ccc(-c2ccc(/C=C3/C(=N)N4C(C)=CSC4=NC3=O)o2)c([N+](=O)[O-])c1	Mcl1-Bid inh 68.2, Mcl1-Noxa inh 66.0
N#Cc1c(-c2ccccc2)nc(-c2ccccc2)nc1N1CCOCC1	Mcl1-Bid inh 50.9 (no result: Pf gametocyte)
S=C1NC[C@H](c2ccccc2)N1CC1CCCCC1	none
CC(=O)Nc1ccc(C(=O)/C=C/c2ccco2)cc1	Mcl1-Noxa inh 61
Cc1nc(C)n(CC(O)COc2ccc3c(c2)CCC3)n1 (configuration not stated)	Mcl1-Bid inh 92
O=C1OC(c2cccs2)=N/C1=C/c1ccc(-c2cccc(C(=O)O)c2)o1	14-3-3 Bad inh 76, Mcl1-Bid inh 79, eIF4E-4G inh 36, Mcl1-Noxa inh 96
N#Cc1cccc(N=c2ssnc2Cl)c1	eIF4E-4G inh 54.3
